TDP1 inh: blocks human tyrosyl-DNA phosphodiesterase 1. Q9NUW8. Potency, µM (titrated, usually from 130 µM), most hits filed as inhibitors. AID 485290. recombinant TDP1, AlphaScreen DNA substrate cleavage. 0.28% of 350,000 active; note: nearly all actives have a fitted effect of over 40% in size
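Here, a 5' biotin and 3' phosphotyrosine-FITC DNA oligonucleotide reports Tdp1 activity: intact substrate bridges AlphaScreen beads, while cleavage leaves a 3' phosphate and drops signal. All incubations at room temperature.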
HP1b chromo inh: blocks HP1-beta chromodomain binding to methylated histone tails; P83916; AlphaScreen HP1-beta / biotin-H3K9me3 peptide binding; Potency, µM (series often up to 114 µM), actives largely listed as inhibitors; 0.56% of 390,000 active; AID 540317; note: nearly all actives have a fitted effect of over 70% in size
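HP1-beta protein (50 nM final) preincubated 30 min at room temperature with biotinylated H3(1-18)K9me3 peptide (50 nM) in PBS pH 7.4, 0.01% Tween-20, then compound added for 30 min. AlphaScreen streptavidin donor/nickel chelate acceptor beads (10 ug/mL final), 30 min dark, luminescence read.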
JMJD2A Tudor: JMJD2A Tudor domain (human) inhibition; O75164; AlphaScreen JMJD2A-Tudor / H3K4me3 peptide binding; Potency, µM (titrated, usually from 114 µM), usual class: inhibitors; 4.4% of 390,000 active; AID 504339; note: nearly all actives have a fitted effect of over 50% in size
Six1-Eya2 inh: inhibitors of human Six1/Eya2 interaction; Q15475+O00167; AlphaScreen GST-Six1/His-Eya2 binding, biochemical; stronger effect = lower value; activity change, % (no concentration beside the values); 0.56% of 360,000 active; AID 651725; in the data active = activity change below about -65%; inconclusive = mostly about -30% to -63%
Target sequence (O00167 whole entry, looked up): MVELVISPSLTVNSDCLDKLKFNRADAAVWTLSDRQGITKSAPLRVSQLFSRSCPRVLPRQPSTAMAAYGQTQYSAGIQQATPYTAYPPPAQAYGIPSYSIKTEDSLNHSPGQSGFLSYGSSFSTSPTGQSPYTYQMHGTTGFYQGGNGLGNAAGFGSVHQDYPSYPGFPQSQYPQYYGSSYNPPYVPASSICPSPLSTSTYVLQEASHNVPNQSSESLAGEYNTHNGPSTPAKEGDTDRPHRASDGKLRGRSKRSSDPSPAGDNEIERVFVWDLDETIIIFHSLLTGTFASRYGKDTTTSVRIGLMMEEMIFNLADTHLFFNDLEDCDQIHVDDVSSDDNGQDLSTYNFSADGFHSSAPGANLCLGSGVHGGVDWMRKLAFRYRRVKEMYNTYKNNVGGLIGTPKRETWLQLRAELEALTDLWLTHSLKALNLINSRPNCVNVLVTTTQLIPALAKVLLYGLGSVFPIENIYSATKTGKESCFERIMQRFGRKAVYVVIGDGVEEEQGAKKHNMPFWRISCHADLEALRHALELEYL
Target sequence (Q15475 whole entry, looked up): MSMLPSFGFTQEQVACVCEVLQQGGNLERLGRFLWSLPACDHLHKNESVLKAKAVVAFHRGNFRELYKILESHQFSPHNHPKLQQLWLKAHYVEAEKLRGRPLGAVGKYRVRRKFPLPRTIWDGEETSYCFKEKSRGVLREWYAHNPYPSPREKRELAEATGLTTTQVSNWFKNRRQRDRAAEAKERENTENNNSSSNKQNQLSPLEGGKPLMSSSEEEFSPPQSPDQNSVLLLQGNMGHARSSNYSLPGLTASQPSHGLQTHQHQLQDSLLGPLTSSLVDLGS
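GST-Six1 + His-Eya2 (5X stock: 250/500 nM); Tris pH 8.0, 300 mM NaCl, 0.05% BSA, 0.02% Tween 20; GSH donor/Ni acceptor beads; 1 h 37 °C dark; AlphaScreen readout.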
BAZ2B block: BAZ2B (human) inhibition; AID 504333; Potency, µM (top dose mostly 114 µM), most hits filed as inhibitors; AlphaScreen BAZ2B-H3K14Ac peptide displacement; 4.4% of 360,000 active; note: nearly all actives have a fitted effect of over 60% in size
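Protein-peptide AlphaScreen: BAZ2B 50 nM, b-H3K14Ac 50 nM, 1x PBS pH 7.4 + 0.01% Tween-20. Preincubation 30 min RT; cpd 30 min RT (top 110 uM); beads 20 min RT, light-protected.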
CtBP-E1A blk: blocks the CtBP interaction with E1A; 0.49% of 340,000 active; AlphaScreen GST-E1A/His-CtBP binding, 1536-well; stronger effect = lower value; AID 651724; activity change, % (no concentration beside the values); in the data active = activity change below about -65%; inconclusive = mostly about -30% to -63%
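GST-E1A and His-tagged CtBP (125 nM each as 5X stock) were preincubated with pin-transferred compound for 2 h at 37 °C in the dark, then glutathione donor and nickel acceptor beads were added for 1 h before AlphaScreen reading.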
Of the large screens only hits and unclear results are named; the others gave an inactive call; ! = not active in a repeat. In the library only some 5.3% were active in any assay of this set; here they are far more common. Unless noted, calls come from the whole dose curve; as a rule, active = well fitted inhibition curve with a large enough effect; inconclusive = small, poorly fitted or top-dose-only effect; inactive = no such curve, though single readings can be large or run the other way.

Cc1ccc(-c2noc(CN(C3CCCCC3)S(=O)(=O)c3ccc(Cl)cc3)n2)cc1	none (no result: Six1-Eya2 inh, CtBP-E1A blk)
Cc1ccc(/C=c2\sc3nc(-c4cccs4)nn3c2=O)o1	JMJD2A Tudor inconclusive
O=C(NCc1cccnc1)C1CC(c2ccccc2Cl)=NO1 (stereo unspecified)	none (no result: TDP1 inh)
CCNc1nc(NCC)nc(C(=O)NN)n1	JMJD2A Tudor 39.8µM, Six1-Eya2 inh inconclusive, BAZ2B block 2.82µM, CtBP-E1A blk inconclusive
CC(=O)c1cccc(NC(=O)CCCN2C(=O)COc3ccc(C)cc32)c1	none (no result: Six1-Eya2 inh, CtBP-E1A blk)
CCC1CCc2[nH]nc(C(=O)O)c2C1 (stereo unspecified)	JMJD2A Tudor 50.1µM, BAZ2B block inconclusive
CC(C)c1ccc(/C=N/N2CCCCC2)cc1	HP1b chromo inh 22µM, JMJD2A Tudor inconclusive, BAZ2B block 32µM (no result: TDP1 inh)
CCOc1ccccc1NC(=O)CN1C(=O)COc2ccc(S(=O)(=O)N3CCOCC3)cc21	JMJD2A Tudor 15.8µM!
COc1cc(OC)c(NC(=O)CSc2cc(=O)n(C)c3ccc(Cl)cc23)cc1Cl	none (no result: Six1-Eya2 inh, CtBP-E1A blk)
Cc1ccc(NC(=S)N(CCCN2CCOCC2)Cc2ccccn2)cc1	none
C/C(=N\Nc1ccccc1C)c1cccnc1	JMJD2A Tudor 50.1µM, BAZ2B block inconclusive (no result: TDP1 inh)
Cc1ccc(NCc2ccccc2O)cc1C	HP1b chromo inh inconclusive, JMJD2A Tudor 50µM, BAZ2B block inconclusive
COc1ccc(/C=C2\SC(=S)N(CCC(=O)Nc3cccc(C(=O)O)c3)C2=O)cc1	JMJD2A Tudor inconclusive, BAZ2B block inconclusive (no result: TDP1 inh, CtBP-E1A blk)
CCCCC1CCc2[nH]nc(C(=O)O)c2C1 (stereo unspecified)	BAZ2B block inconclusive
O=C(OCC(=O)N1CCN(C(=O)COC(=O)c2ccccc2NCCO)CC1)c1ccccc1NCCO	none (no result: TDP1 inh, BAZ2B block)
CC(NC(=O)COC(=O)COc1ccc(Cl)cc1)c1ccccc1 (stereo unspecified)	none (no result: BAZ2B block)
c1ccc(-c2nc(NCc3ccco3)c3oc4ccccc4c3n2)cc1	JMJD2A Tudor 89µM, BAZ2B block inconclusive
Cc1ccc(NC(=O)C(=O)NCC(c2cccnc2)N2CCN(Cc3ccccc3)CC2)cc1C (stereo unspecified)	none (no result: Six1-Eya2 inh, CtBP-E1A blk)
COc1ccc(C2/C=C\CN(C(=O)C3CC3)C(Cc3ccccc3)C(=O)N2Cc2ccc(F)cc2)cc1 (stereo unspecified)	none (no result: Six1-Eya2 inh, BAZ2B block, CtBP-E1A blk)
CCCSc1ncc(Cl)c(C(=O)Nc2sc(C(C)=O)c(C)c2C(=O)OCC)n1	none (no result: Six1-Eya2 inh, CtBP-E1A blk)
CC(C(=O)Nc1ncc([N+](=O)[O-])s1)N1C(=O)c2ccccc2S1(=O)=O (stereo unspecified)	JMJD2A Tudor 20µM (no result: TDP1 inh)
CCN(CC)C(=O)CC(c1ccc(OC)cc1)c1c(OC)cc(OC)c2c(-c3ccccc3)cc(=O)oc12 (stereo unspecified)	TDP1 inh 18µM, JMJD2A Tudor inconclusive (no result: Six1-Eya2 inh, BAZ2B block, CtBP-E1A blk)
C=CCn1c(C(C)NC(=O)c2ccccc2C)n[nH]c1=S (stereo unspecified)	JMJD2A Tudor 7.9µM
CCS(=O)(=O)Nc1c(C(=O)O)[nH]c2ccccc12	JMJD2A Tudor 89.1µM
CC(C)CCNC(=O)C(CC(C)C)NC(=O)C1OC1C(=O)O (stereo unspecified)	none (no result: HP1b chromo inh, JMJD2A Tudor, Six1-Eya2 inh, BAZ2B block, CtBP-E1A blk)
O=C(COC(=O)/C=C/c1cccc(F)c1)Nc1cccc(S(=O)(=O)NC2=NCCCCC2)c1	CtBP-E1A blk inconclusive (no result: BAZ2B block)
CN(c1ccc(F)cc1)S(=O)(=O)N1CCCC(C(=O)NCCc2ccccc2)C1 (stereo unspecified)	none (no result: Six1-Eya2 inh, CtBP-E1A blk)
O=C(OCC(=O)N1CCN(C(=O)c2ccco2)CC1)c1cc(-c2ccco2)nc2ccccc12	HP1b chromo inh 32µM, JMJD2A Tudor 40µM, BAZ2B block 20µM (no result: TDP1 inh)
CCNC(=O)CC1C(=O)N(c2ccc(F)cc2)C(=O)N1CCOC (stereo unspecified)	none (no result: Six1-Eya2 inh, CtBP-E1A blk)
Oc1ccccc1/C=N/Nc1nccnc1Cl	JMJD2A Tudor inconclusive, Six1-Eya2 inh -92, BAZ2B block 35µM, CtBP-E1A blk -94
CCN(Cc1ccccc1)c1ccc(/C=N/N=C(N)N)cc1	HP1b chromo inh inconclusive, JMJD2A Tudor 35.5µM, BAZ2B block inconclusive
CCNC(=O)COC(=O)c1cc(-c2ccco2)nc2ccccc12	TDP1 inh inconclusive, HP1b chromo inh inconclusive, JMJD2A Tudor 56µM, BAZ2B block 50µM (no result: CtBP-E1A blk)
COc1ccccc1/C=C/C=c1\sc2nc(=O)c(Cc3ccccc3)nn2c1=O	JMJD2A Tudor 56.2µM, BAZ2B block 44.7µM (no result: TDP1 inh)
O=C(c1ccc(Cl)c(S(=O)(=O)N2CCCCC2)c1)N1CCN(c2ccccc2)CC1	none
N#CCCn1cc(C(CC(=O)c2ccc(Br)cc2)C(=O)O)c2ccccc21 (stereo unspecified)	BAZ2B block inconclusive
CC[C@H](CO)Oc1cc(NCc2ccc(Cl)c(Cl)c2)c2ncn(C(C)C)c2c1	JMJD2A Tudor 32µM (no result: BAZ2B block)
COc1ccc(C(=O)c2sc(Nc3ccccc3)nc2N)cc1	none (no result: CtBP-E1A blk)
CC(=O)c1cccc(NC(=O)Cn2c(-c3cncs3)nc3ccccc32)c1	BAZ2B block inconclusive (no result: Six1-Eya2 inh, CtBP-E1A blk)
Cc1cccc(-c2nc(CSc3nncn4c3cc3sccc34)c(C)o2)c1	none (no result: Six1-Eya2 inh, CtBP-E1A blk)
O=C(c1cccc(S(=O)(=O)N2CCCCC2)c1)N1CCN(c2ccccc2)CC1	none
Oc1ccc(Cl)c2cccnc12	JMJD2A Tudor 17.8µM, Six1-Eya2 inh -91.5, CtBP-E1A blk -94.9 (no result: BAZ2B block)
CC(=O)Nc1ccccc1-c1nn[nH]n1	BAZ2B block inconclusive

Screening results (PubChem BioAssay)
